About 4,200 (1.3%) of roughly 330,000 compounds were called active. Not shown: some 6% with an inconclusive outcome. The sample holds actives, similar compounds and a random draw of the others, so the mix is not that of the screen. Values without a mark were called inactive. The call rests on the fitted dose curve; in most records, active means well fitted activation curve with a large enough effect; inconclusive means small, poorly fitted or top-dose-only effect; inactive means no such curve, though single readings can be large or run the other way.
test: qHTS screen for small molecules that induce genotoxicity in human embryonic kidney (HEK293T) cells expressing luciferase-tagged ELG1; details: HEK293T ELG1-luciferase reporter, luminescence, 16 h; series mostly up to 46 µM; activity change, positive = activation: at the top concentration; further: nearly all actives have a fitted effect of over 60% in size; on activity change, positive = activation: % of control where 0% means no effect
Source text: NIH Molecular Libraries Probe Production Network [MLPCN] NIH Chemical Genomics Center [NCGC] MLPCN Grant: 1 R03 MH092164-01 Assay Provider: Kyungjae Myung, NHGRI, NIH Keywords: MLPCN, qHTS, NCGC, genotoxicity, cancer Assay Overview: Cancer cells divide rapidly compared to normal cells in the body. During cell division, cancer cells need to duplicate their genome by DNA replication. The failure of genome duplication leads to cancer cells' death. Therefore, inhibitors of DNA replication could specifically kill cancer cells. Based on this concept, many chemotherapeutic agents were developed and have been used to treat cancer patients. However, there are a limited number of agents available in the clinical setting, and some of those that do exist have low efficacy and severe side effects. Therefore, if we can find the compounds that effectively block DNA replication either by directly damaging DNA or by inhibiting other cellular mechanisms, the options for cancer treatment will be broadened. With this in mind, we developed a quantitative high-throughput ELG1-luciferase reporter gene assay. Since the level of human ELG1 protein is enhanced in response to genetic stresses, increases in luciferase activity can be used to identify compounds that cause genetic stress.
Assay Protocol Summary: For genotoxicity screening, 2,000 cells in 5 uL/well were dispensed into white, solid-bottom 1536-well plates using a solenoid-based dispenser. Following transfer of 23 nL compound or DMSO vehicle by a pin tool, the plates were incubated 16 hr at 37 °C and 5% CO2. 5 ul ONE-Glo (Promega) was then added to each plate and following a 30 min incubation at room temperature, luciferase activity was quantified on a ViewLux CCD-based plate reader.
Potency means the concentration at half of the fitted maximal effect.

Compound	activity change, positive = activation	Potency
C#CCOCCOCCOCCNc1nc(N2CCN(C(=O)[C@H](CO)n3cc([C@@H](N)C(C)C)nn3)CC2)nc(N2CCN(C(=O)[C@H](CCC(=O)O)n3cc([C@@H](N)[C@H](C)CC)nn3)CC2)n1	3.78%	
CC(C)(C)OC(=O)NNc1c2ccccc2nc2ccccc12	-4.89%	
O=C(NN=Cc1ccc(N2CCOCC2)cc1)c1cc2ccccc2cc1O	-2.13%	
O=C(Nc1cccc(S(=O)(=O)N2CCCCC2)c1)c1ccc2c(c1)OCO2	-5%	
O=C(Nc1ccccc1)c1ccco1	10.5%	
Cc1cc(Cl)c(S(=O)(=O)NCC2CCCO2)cc1OCC(N)=O (stereo unspecified)	-1.09%	
Cc1ccc(C(=O)Nc2nnc(-c3cccs3)s2)cc1C		8.2 µM (active)
COc1ccc2nc(NC(=O)[C@@H]3CCCN3C(=O)c3cccs3)sc2c1	-1.22%	
Cc1ccc(NC(=O)C2CC2)cc1S(=O)(=O)N1CCOCC1	-0.262%	
O=C(CSCc1cccs1)N1CCCC1		16.4 µM (active)
Cc1onc(-c2c(F)cccc2Cl)c1C(=O)OCC(=O)N1C(C)CCCC1C (stereo unspecified)	-5.26%	
CCCCNS(=O)(=O)CCNCc1ccccc1OC	13%	
O=C(COC(=O)c1ccccc1O)NCc1ccco1	1.74%	
COc1ccc(C(=O)NC(=S)Nc2ccc(Cl)cn2)cc1OC	7.16%	
C/C(=N\NC(=O)c1ccccc1F)c1ccccn1		3.66 µM (active)
Cc1ccc(NC(=O)c2cc(-c3ccccc3O)n[nH]2)cc1C	8.24%	
Cc1cccc(-n2ncc3c(N4CCc5ccccc54)ncnc32)c1		2.59 µM (active)
Cc1cc2nc(SCCN3CCOCC3)[nH]c2cc1C		18.4 µM (active)
CC(C)N(C(=O)[C@H]1C[C@H](CC(=O)NCCC2=CCCCC2)C(=O)N2CCc3c([nH]c4cc(CCC(=O)N(C)C)ccc34)[C@]12C)C(C)C	3.22%	
CN(C)C(=O)CCc1ccc2c3c([nH]c2c1)[C@]1(C)[C@@H](C(=O)N2CCCCC2)C[C@H](CC(=O)NCCC2=CCCCC2)C(=O)N1CC3	3.62%	
C#CCOCCOCCOCCNc1nc(N2CCN(C(=O)[C@H](CCCN=C(N)N)n3cc(C(N)[C@@H](C)CC)nn3)CC2)nc(N2CCN(C(=O)[C@H](CO)n3cc([C@@H](N)C(C)C)nn3)CC2)n1 (stereo partly specified)	2.45%	

Compound	activity change, positive = activation	Potency
O=C1CN(C(=O)COC(=O)/C=C/c2ccc(F)cc2)c2ccccc2N1	1.53%	
O=C(Nc1ccc2c(c1)OCO2)c1ccc(N2C(=O)c3ccccc3C2=O)cc1	10.5%	
O=C(Nc1cccc(S(=O)(=O)N2CCCC2)c1)c1cncc(Br)c1	-3.48%	
O=C(CNC(=O)c1ccco1)NNC(=O)c1ccc(Br)cc1	-1.29%	
COc1ccc(-c2noc(CCCC(=O)NC3CCCC3)n2)cc1OC	-5.32%	
O=C(Nc1ccccc1)c1ccc(NC(=O)c2cccs2)cc1	12%	
COC(=O)c1cc(OC)c(OC)cc1NC(=O)CSc1ccc(C)cc1	-7.62%	
COc1ccc(/C=N\NC(=O)c2sc(N)nc2C)cc1OC	12.3%	
Cc1ccc(-c2noc(-c3ccccc3C(=O)NCC3CCCO3)n2)cc1 (stereo unspecified)	-1.12%	
CC[C@]12c3[nH]c4ccc(OC)cc4c3CCN1C(=O)C(CC(=O)NCc1ccco1)C[C@@H]2C(=O)N1CCN(C(=O)C2CC2)CC1 (stereo partly specified)	3.89%	
O=C(CSc1ccc([N+](=O)[O-])cn1)Nc1ccc(N2CCOCC2)cc1	-1.03%	
COc1ccc2oc(=O)c(C(=O)NCc3ccccn3)cc2c1	10.3%	
O=C(COc1ccccc1F)Nc1nc(-c2ccccn2)cs1	7.21%	
COc1cc2ccccc2cc1C(=O)Nc1ccc(N2CCOCC2)cc1	16.1%	
COC(=O)c1ccc(CNC(=O)c2ccc(S(=O)(=O)N3CCCCCC3)cc2)cc1	0.558%	
C=CCC[C@H](Cc1ccc(F)cc1)C(=O)OC[C@@H](Cc1c[nH]c2ccccc12)NC(=O)[C@H](CC=C)CC(=O)N[C@H](CO)Cc1ccccc1	-3.43%	
Cc1ccc2c(c1)NC(=O)[C@@]1(C)[C@@H](c3ccccc3)[C@H]3COc4ccc(Cl)cc4[C@@H]3N1C2=O	-1.37%	
COCCCNC(=O)CC1C[C@H](C(=O)N2CCCCC2)[C@@]2(CCc3ccccc3)c3[nH]c4ccccc4c3CCN2C1=O (stereo partly specified)	-2.19%	
O=C(/C=C/c1ccc2c(c1)OCO2)NCc1cn2cc(Cl)ccc2n1	1.4%	
Cc1cc(C)cc(NS(=O)(=O)c2ccc(F)cc2)c1	-4.39%	
COc1ccc2[nH]c3c(c2c1)CCN1C(=O)C(CC(=O)NCCCN(C)C)C[C@H](C(=O)N2CCOCC2)[C@@]31CCC1CCCC1 (stereo partly specified)	8.11%	

Compound	activity change, positive = activation	Potency
Cc1ccc(-n2c(C)cc(C(=O)CSc3nnc4ccccn34)c2C)cc1		5.17 µM (active)
Cc1cc(C(=O)COc2ccccc2Cl)c(C)n1C1CC1	8.23%	
O=C(OCC(=O)N1CCCC1)c1ccco1	2.73%	
COc1ccccc1CNS(=O)(=O)c1ccc(C)cc1	-0.471%	
O=C(Nc1cccc([N+](=O)[O-])c1)c1ccc2c(c1)OCO2	11.2%	
Cc1cccc2c(=O)n3c(nc12)CCCCC3	-4.76%	
COc1ccc(-n2cnc3cc(C(=O)NC4CCCC4)ccc32)cc1	12.1%	
Cc1cccc(NC(=O)c2ccc(S(=O)(=O)N(C)c3ccccc3)cc2)n1	-8.84%	
CN1CN(C)c2ccc([N+](=O)[O-])c3cccc1c23	-8.83%	
COc1ccc(OC)c(-c2csc(NC(=O)COC(=O)C3CC3)n2)c1	2.55%	
O=C(Nc1cccc(NC(=O)c2cccc(F)c2)c1)c1ccccc1	-4.69%	
Cc1cccc(C)c1OC(=O)CSc1nnc(-c2ccccc2)o1	2.25%	
CCS(=O)(=O)n1nc(-c2ccccc2)nc1SCc1ccccc1		10.3 µM (active)
Cn1c(=O)n(C)c2cc(NS(=O)(=O)c3ccc(F)cc3)ccc21		18.3 µM (active)
COc1ccc(Nc2nc(NCc3ccco3)nc(N/N=C/c3ccccc3Cl)n2)cc1	-0.416%	
CCC(=O)Nc1ccc2nn(-c3ccc(F)cc3)nc2c1		1.46 µM (active)
COc1ccc(C(CC(=O)c2ccccc2)S(=O)(=O)c2ccccc2)cc1 (stereo unspecified)		18.4 µM (active)
Cc1cc(CN(C)C(=O)c2cc(COc3ccc(C)c(C)c3)on2)n[nH]1		2.91 µM (active)
COc1ccc(-c2nc(-c3ccccc3)no2)c(OC)c1		0.058 µM (active)

From PubChem BioAssay AID504466 (National Center for Advancing Translational Sciences (NCATS), 2011)
